# PubChem BioAssay (NCI)
# Compounds without any hit were thinned out: in the full panel of roughly 79,000, 15% have a hit. Unmarked numbers belong to inactive results. Calls of active or inactive are those of the source. No stated cut-off is given here; in the data, active means growth inhibition above about 70%; inactive means the rest.
# Experiments:
# [1] = NCI Yeast Anticancer Drug Screen. Data for the mlh1 strain (AID 171);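 further: 0% = growth of vehicle-treated control cultures of the same strain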; details: S. cerevisiae mlh1 strain growth inhibition, active compounds read high
# Summary of the method: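 A yeast strain with a defined genetic lesion serves as the test organism. Cultures receive compound or vehicle, and growth is measured.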
# [2] = NCI Yeast Anticancer Drug Screen. Data for the sgs1 strain (AID 173);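 further: 0% = growth of vehicle-only control cultures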; details: S. cerevisiae sgs1 mutant, active compounds read high
# Summary of the method: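 A genetically defined yeast mutant is incubated with the test compound, and its growth is compared to that of the same strain given vehicle.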
# [3] = NCI Yeast Anticancer Drug Screen. Data for the mlh1 rad18 strain (AID 175); details: S. cerevisiae mlh1 rad18 strain growth inhibition, active compounds read high
# Summary of the method: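 Steps: expose repair-defective yeast to compound; measure growth; express inhibition against vehicle-treated controls.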
# [4] = NCI Yeast Anticancer Drug Screen. Data for the rad18 strain (AID 177); details: S. cerevisiae rad18 mutant growth inhibition, active compounds read high
# Summary of the method: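 Measured value is growth inhibition of a yeast strain bearing a DNA repair alteration, referenced to vehicle-treated cells.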
# [5] = NCI Yeast Anticancer Drug Screen. Data for the rad52 strain (AID 147);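 further: 0% = growth of vehicle-treated control cultures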; details: S. cerevisiae rad52 mutant growth inhibition, active compounds read high
# Summary of the method: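 Here a repair-compromised yeast strain receives each compound; its growth is then quantified and normalised to vehicle-only controls.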
# [6] = NCI Yeast Anticancer Drug Screen. Data for the rad50EPP+ strain (AID 151);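 further: 0% = growth of vehicle-treated control cultures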; details: S. cerevisiae rad50 mutant strain, active compounds read high
# Summary of the method: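 Read-out is yeast growth inhibition relative to vehicle; cells used were the rad50EPP+ strain.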
# [7] = NCI Yeast Anticancer Drug Screen. Data for the mgt1 strain (AID 153); details: S. cerevisiae mgt1 mutant growth inhibition, active compounds read high
# Summary of the method: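 Measured: inhibition of mgt1 yeast growth by compound, normalized to vehicle-treated cultures.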
# [8] = NCI Yeast Anticancer Drug Screen. Data for the rad50 strain (AID 155);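 further: 0% = growth of vehicle-only cultures of the same strain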; details: S. cerevisiae rad50 strain growth inhibition, active compounds read high
# Summary of the method: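 Growth of the mutant yeast was measured after compound exposure and referenced to vehicle-treated cultures.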
# [9] = NCI Yeast Anticancer Drug Screen. Data for the mec2-1 strain (AID 157); details: S. cerevisiae mec2-1 strain, active compounds read high
# Summary of the method: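 Using mec2-1 yeast: add compound, measure growth, express inhibition versus vehicle-treated cultures.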
# [10] = NCI Yeast Anticancer Drug Screen. Data for the rad14 strain (AID 159);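 further: 0% = growth of vehicle-treated control cultures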; details: S. cerevisiae rad14 strain growth inhibition, active compounds read high
# Summary of the method: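 Here, inhibition of yeast growth was measured after compound exposure, using a strain with a genetic defect in DNA damage repair and vehicle-treated cultures as the reference.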
# [11] = NCI Yeast Anticancer Drug Screen. Data for the sgs1 mgt1 strain (AID 161);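 further: 0% = growth of cultures given vehicle only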; details: S. cerevisiae sgs1 mgt1 strain, active compounds read high
# Summary of the method: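 Compounds are added to genetically altered yeast, and growth is compared with cultures given vehicle alone to give percent inhibition.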
# [12] = NCI Yeast Anticancer Drug Screen. Data for the CLN2oe strain (AID 163);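 further: 0% = growth of vehicle-only control cultures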; details: S. cerevisiae CLN2oe strain, active compounds read high
# Summary of the method: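 Whole-cell yeast growth assay. A strain engineered for altered cell-cycle control received compound, and inhibition relative to vehicle-treated cultures was recorded.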
# [13] = NCI Yeast Anticancer Drug Screen. Data for the cln2 rad14 strain (AID 165);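 further: 0% = growth equal to vehicle treated cultures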; details: S. cerevisiae cln2 rad14 strain, active compounds read high
# Summary of the method: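 Yeast strain cln2 rad14, bearing defects in cell cycle control and DNA repair, serves as the test system; values reflect growth inhibition compared with vehicle.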
# [14] = NCI Yeast Anticancer Drug Screen. Data for the bub3 strain (AID 167); details: S. cerevisiae bub3 mutant strain, active compounds read high
# Summary of the method: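 Whole-cell yeast assay. The mutant strain was incubated with compounds, and growth inhibition was determined by comparison with vehicle-treated cells.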
# [15] = NCI Yeast Anticancer Drug Screen. Data for the wt2 strain (AID 169);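 further: 0% = growth of vehicle-treated yeast cultures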; details: S. cerevisiae wt2 strain growth inhibition, active compounds read high
# Summary of the method: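 Treated yeast vs. vehicle-treated yeast: growth inhibition determined.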
# [16] = NCI Yeast Anticancer Drug Screen. Data for the wt1 strain (AID 149);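 further: 0% = growth of vehicle-treated wt1 cultures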; details: S. cerevisiae wt1 strain (SPY 50644) growth inhibition, active compounds read high
# Summary of the method: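 Measured: growth of wt1 yeast under compound versus vehicle treatment, reported as inhibition.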
# [17] = at 5.0 µM (retest, dose inferred, filed as 0.5)
# [18] = at 50.0 µM (retest, dose inferred, filed as 5.0)
compound,measurement,setting,value
O=C1C[C@H]2[C@H](c3ccc(Br)cc3)[C@H]3C(=O)c4ccccc4NC(=O)[C@@H]3[C@@]2(O)c2ccccc2N1,growth inhibition,[1]; at 1.2 µM,6%
same,growth inhibition,[1]; at 3.7 µM,12%
same,growth inhibition,[1]; at 11.0 µM,14%
same,growth inhibition,[1]; at 33.0 µM,32%
same,growth inhibition,[1]; at 100.0 µM,29%
same,growth inhibition,[2]; at 1.2 µM,8%
same,growth inhibition,[2]; at 3.7 µM,17%
same,growth inhibition,[2]; at 11.0 µM,26%
same,growth inhibition,[2]; at 33.0 µM,44%
same,growth inhibition,[2]; at 100.0 µM,39%
same,growth inhibition,[3]; [17],36%
same,growth inhibition,[3]; [18],54%
same,growth inhibition,[3]; at 50.0 µM,97.8% (active)
same,growth inhibition,[4]; at 1.2 µM,6%
same,growth inhibition,[4]; at 3.7 µM,16%
same,growth inhibition,[4]; at 11.0 µM,29%
same,growth inhibition,[4]; at 33.0 µM,52%
same,growth inhibition,[4]; at 100.0 µM,46%
O=[N+]([O-])c1ccc(S(=O)(=O)Cc2ccccc2)c([N+](=O)[O-])c1,growth inhibition,[5]; at 1.2 µM,6%
same,growth inhibition,[5]; at 3.7 µM,17%
same,growth inhibition,[5]; at 11.0 µM,47%
same,growth inhibition,[5]; at 33.0 µM,89% (active)
same,growth inhibition,[5]; at 100.0 µM,99% (active)
same,growth inhibition,[6]; at 1.2 µM,36%
same,growth inhibition,[6]; at 3.7 µM,67%
same,growth inhibition,[6]; at 11.0 µM,87% (active)
same,growth inhibition,[6]; at 33.0 µM,97% (active)
same,growth inhibition,[6]; at 100.0 µM,97% (active)
same,growth inhibition,[7]; at 1.2 µM,10%
same,growth inhibition,[7]; at 3.7 µM,14%
same,growth inhibition,[7]; at 11.0 µM,35%
same,growth inhibition,[7]; at 33.0 µM,98% (active)
same,growth inhibition,[7]; at 100.0 µM,99% (active)
same,growth inhibition,[8]; at 1.2 µM,9%
same,growth inhibition,[8]; at 3.7 µM,14%
same,growth inhibition,[8]; [17],65%
same,growth inhibition,[8]; at 11.0 µM,41%
same,growth inhibition,[8]; at 33.0 µM,87% (active)
same,growth inhibition,[8]; [18],100% (active)
same,growth inhibition,[8]; at 50.0 µM,99.5% (active)
same,growth inhibition,[8]; at 100.0 µM,98% (active)
same,growth inhibition,[9]; at 1.2 µM,12%
same,growth inhibition,[9]; at 3.7 µM,18%
same,growth inhibition,[9]; [17],31%
same,growth inhibition,[9]; at 11.0 µM,39%
same,growth inhibition,[9]; at 33.0 µM,96% (active)
same,growth inhibition,[9]; [18],100% (active)
same,growth inhibition,[9]; at 50.0 µM,99.8% (active)
same,growth inhibition,[9]; at 100.0 µM,99% (active)
same,growth inhibition,[10]; at 1.2 µM,7%
same,growth inhibition,[10]; at 3.7 µM,10%
same,growth inhibition,[10]; at 11.0 µM,22%
same,growth inhibition,[10]; at 33.0 µM,74% (active)
same,growth inhibition,[10]; at 100.0 µM,99% (active)
same,growth inhibition,[11]; [17],46%
same,growth inhibition,[11]; [18],100% (active)
same,growth inhibition,[11]; at 50.0 µM,99.5% (active)
same,growth inhibition,[12]; at 1.2 µM,-1%
same,growth inhibition,[12]; at 3.7 µM,7%
same,growth inhibition,[12]; at 11.0 µM,21%
same,growth inhibition,[12]; at 33.0 µM,61%
same,growth inhibition,[12]; at 100.0 µM,95% (active)
same,growth inhibition,[13]; [17],7%
same,growth inhibition,[13]; [18],99% (active)
same,growth inhibition,[13]; at 50.0 µM,98.6% (active)
same,growth inhibition,[14]; at 1.2 µM,1%
same,growth inhibition,[14]; at 3.7 µM,6%
same,growth inhibition,[14]; [17],56%
same,growth inhibition,[14]; at 11.0 µM,44%
same,growth inhibition,[14]; at 33.0 µM,85% (active)
same,growth inhibition,[14]; [18],99% (active)
same,growth inhibition,[14]; at 50.0 µM,99.4% (active)
same,growth inhibition,[14]; at 100.0 µM,95% (active)
same,growth inhibition,[15]; at 1.2 µM,7%
same,growth inhibition,[15]; at 3.7 µM,15%
same,growth inhibition,[15]; at 11.0 µM,37%
same,growth inhibition,[15]; at 33.0 µM,98% (active)
same,growth inhibition,[15]; at 100.0 µM,98% (active)
same,growth inhibition,[1]; at 1.2 µM,9%
same,growth inhibition,[1]; at 3.7 µM,17%
same,growth inhibition,[1]; at 11.0 µM,35%
same,growth inhibition,[1]; at 33.0 µM,93% (active)
same,growth inhibition,[1]; at 100.0 µM,99% (active)
same,growth inhibition,[2]; at 1.2 µM,16%
same,growth inhibition,[2]; at 3.7 µM,30%
same,growth inhibition,[2]; at 11.0 µM,65%
same,growth inhibition,[2]; at 33.0 µM,98% (active)
same,growth inhibition,[2]; at 100.0 µM,99% (active)
same,growth inhibition,[3]; [17],65%
same,growth inhibition,[3]; [18],100% (active)
same,growth inhibition,[3]; at 50.0 µM,99.4% (active)
same,growth inhibition,[4]; at 1.2 µM,27%
same,growth inhibition,[4]; at 3.7 µM,57%
same,growth inhibition,[4]; at 11.0 µM,87% (active)
same,growth inhibition,[4]; at 33.0 µM,96% (active)
same,growth inhibition,[4]; at 100.0 µM,99% (active)
O=C(O)c1ccc2cc(Cl)c3ccccc3c2c1,growth inhibition,[5]; at 1.2 µM,1%
same,growth inhibition,[5]; at 3.7 µM,9%
same,growth inhibition,[5]; at 11.0 µM,28%
same,growth inhibition,[5]; at 33.0 µM,55%
same,growth inhibition,[5]; at 100.0 µM,67%
same,growth inhibition,[16]; at 1.2 µM,-4%
same,growth inhibition,[16]; at 3.7 µM,3%
same,growth inhibition,[16]; at 11.0 µM,11%
same,growth inhibition,[16]; at 33.0 µM,30%
same,growth inhibition,[16]; at 100.0 µM,43%
same,growth inhibition,[7]; at 1.2 µM,-1%
same,growth inhibition,[7]; at 3.7 µM,-4%
same,growth inhibition,[7]; at 11.0 µM,15%
same,growth inhibition,[7]; at 33.0 µM,41%
same,growth inhibition,[7]; at 100.0 µM,60%
same,growth inhibition,[8]; at 1.2 µM,2%
same,growth inhibition,[8]; at 3.7 µM,12%
same,growth inhibition,[8]; [17],23%
same,growth inhibition,[8]; at 11.0 µM,31%
same,growth inhibition,[8]; at 33.0 µM,52%
same,growth inhibition,[8]; [18],93% (active)
same,growth inhibition,[8]; at 50.0 µM,94.9% (active)
same,growth inhibition,[8]; at 100.0 µM,67%
same,growth inhibition,[9]; at 1.2 µM,-5%
same,growth inhibition,[9]; at 3.7 µM,7%
same,growth inhibition,[9]; [17],1%
same,growth inhibition,[9]; at 11.0 µM,25%
same,growth inhibition,[9]; at 33.0 µM,44%
same,growth inhibition,[9]; [18],89% (active)
same,growth inhibition,[9]; at 50.0 µM,94% (active)
same,growth inhibition,[9]; at 100.0 µM,54%
same,growth inhibition,[10]; at 1.2 µM,0%
same,growth inhibition,[10]; at 3.7 µM,7%
same,growth inhibition,[10]; at 11.0 µM,20%
same,growth inhibition,[10]; at 33.0 µM,42%
same,growth inhibition,[10]; at 100.0 µM,58%
same,growth inhibition,[11]; [17],35%
same,growth inhibition,[11]; [18],93% (active)
same,growth inhibition,[11]; at 50.0 µM,93.9% (active)
same,growth inhibition,[12]; at 1.2 µM,-10%
same,growth inhibition,[12]; at 3.7 µM,-13%
same,growth inhibition,[12]; at 11.0 µM,23%
same,growth inhibition,[12]; at 33.0 µM,41%
same,growth inhibition,[12]; at 100.0 µM,57%
same,growth inhibition,[13]; [17],30%
same,growth inhibition,[13]; [18],92% (active)
same,growth inhibition,[13]; at 50.0 µM,92.8% (active)
same,growth inhibition,[14]; at 1.2 µM,-4%
same,growth inhibition,[14]; at 3.7 µM,1%
same,growth inhibition,[14]; [17],17%
same,growth inhibition,[14]; at 11.0 µM,17%
same,growth inhibition,[14]; at 33.0 µM,31%
same,growth inhibition,[14]; [18],86% (active)
same,growth inhibition,[14]; at 50.0 µM,91.4% (active)
same,growth inhibition,[14]; at 100.0 µM,30%
same,growth inhibition,[15]; at 1.2 µM,-3%
same,growth inhibition,[15]; at 3.7 µM,0%
same,growth inhibition,[15]; at 11.0 µM,15%
same,growth inhibition,[15]; at 33.0 µM,42%
same,growth inhibition,[15]; at 100.0 µM,56%
same,growth inhibition,[1]; at 1.2 µM,0%
same,growth inhibition,[1]; at 3.7 µM,4%
same,growth inhibition,[1]; at 11.0 µM,26%
same,growth inhibition,[1]; at 33.0 µM,49%
same,growth inhibition,[1]; at 100.0 µM,66%
same,growth inhibition,[3]; [17],58%
same,growth inhibition,[3]; [18],93% (active)
same,growth inhibition,[3]; at 50.0 µM,94.8% (active)
